An excerpt weighted towards active compounds, which were near 11% of everything screened.
Pf growth 48h: P. falciparum growth inhibition at 48 hours (one generation). P. falciparum luciferase growth in erythrocytes, 48 h. Potency, µM (titrated, usually from 28.7 µM), inactives show at the highest dose activity change, negative = inhibition, hits mostly inhibitors. 310,000 compounds, 5.9% hits; also: % is scaled to controls: 0 for no effect and ±100 for the full control effect
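Cell-based growth assay: transgenic P. falciparum expressing firefly luciferase, cultured in red cells within RPMI 1640 containing 0.5% w/v Albumax, 24 mM bicarbonate and gentamycin. A drop in luciferase activity indicates inhibition.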
NS1 inh: inhibitors of influenza NS1 protein function | Potency, µM (series often up to 46.1 µM), without a hit: at the top dose activity, positive = more growth | 270,000 compounds, 0.4% hits | AID 2326; calls by dose curve; also: actives are rising curves; nearly all actives have a fitted effect of over 50% in size
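Read-out: OD600 growth recovery of NS1-expressing budding yeast. Cells grown overnight at 30C in -URA glucose medium, washed, resuspended and diluted 1:100 in 2% galactose assay medium, pH 6.0. Same strain lacking NS1 served as positive control.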
AMA1 RON2 block: disrupts binding of P. falciparum AMA1 to RON2. AlphaScreen AMA1-biotinylated RON2 peptide binding. Potency, µM (titrated, usually from 58.2 µM), for inactives: at the top dose activity change, negative = inhibition, usual class: inhibitors. 360,000 compounds, 0.2% hits. AID 720542;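 also: 0% = vehicle wells and -100% = peptide control; nearly all actives have a fitted effect of over 45% in size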
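AMA1 (3D7) with his tag at 25 nM final met compounds first, then biotinylated RON2 peptide at 25 nM; detection used donor plus acceptor beads, 10 µg/mL apiece, read by AlphaScreen after 30 min at room temperature.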
Sm TGR block: blocks Schistosoma mansoni thioredoxin glutathione reductase. Potency, µM (highest dose often 114 µM), for inactives: top-dose activity change, negative = inhibition, actives largely listed as inhibitors. 360,000 compounds, 3% hits. purified TGR, DTNB reduction, TNB absorbance 405 nm; also: % is scaled to controls: 0 for no effect and ±100 for the full control effect; nearly all actives have a fitted effect of over 60% in size
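TGR 20 nM + NADPH 100 uM (dispensed conc.), cpd preinc 15 min RT; start with NADPH (500 uM addition) then DTNB (15 mM addition). Kinetic TNB absorbance, 405 nm filter. Four-parameter Hill fit across titration.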
Pf growth 96h: inhibits malaria parasite growth, 96 h; P. falciparum luciferase reporter growth, 96 h; Potency, µM (top dose mostly 28.7 µM), for the others: at the top dose activity change, negative = inhibition, hits mostly inhibitors; 320,000 compounds, 6.9% hits; also: % is scaled to controls: 0 for no effect and ±100 for the full control effect
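Two-generation exposure (96 h) targets delayed-death phenotype. Reporter parasites carrying integrated firefly luciferase, in red cells at 2% hematocrit and 0.05% parasitemia final, kept at 37 C, 5% CO2; luminescence loss indicates inhibition.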
* = called active by the depositor; ? = inconclusive; . = not tested or not shown; ! = not confirmed by another sample; [ ] = remark or other dose. Unless noted, calls follow the shape of the dose curve; as a rule, active = well fitted curve in the direction sought with a large enough effect; inconclusive = small, poorly fitted or top-dose-only effect, or another doubt; inactive = no such curve, though single readings can be large; an effect the other way counts as inactive or inconclusive. Potency is read from the fitted curve at half-maximal effect.

SMILES | Pf growth 48h | NS1 inh | AMA1 RON2 block | Sm TGR block | Pf growth 96h
Cc1cccc(CC(=O)NCCN2CCCCC2)c1 | -17% | -1% | -2% | ? | ?
C[n+]1ccc(-c2ccccc2)c2ccccc21 | 1µM* | . | 1% | -19% | ?
Nc1ccccc1Nc1c(F)c(F)nc(F)c1Cl | -19% | 1% | -19% | ? | -1%
COC(=O)c1ccc2nc(NC(=O)CN3C(=O)CCC3=O)sc2c1 | 0% | 3% | -7% | 4% | 0.83µM*
O=C(COC(=O)Cn1cnc2ccccc2c1=O)Nc1ccccc1OC(F)F | . | . | 10% | . | .
O=C(N/N=C/C(Br)=C/c1ccccc1)C1CC1 | ? | -6% | 12% | ? | 9.3µM*
Cc1cc(NC(=O)c2ccc(Br)c(S(=O)(=O)N3CCCC3)c2)no1 | 10µM* | 6% | -11% | 5% | .
CC(=O)N(C)Cc1ccc(C(=O)CCl)cc1 | 11% | . | -9% | 11µM* | -34%
Clc1ccc(NCc2nnc3n2CCCCC3)cc1 | 12% | 1% | 1% | 11% | .
CC(Oc1ccccc1F)C(=O)NNC(=O)Cc1ccc(S(=O)(=O)N2CCOCC2)s1 (stereo not given) | . | . | 137% | . | .
CCn1cc(C(=O)NCCc2ccc(OC)c(OC)c2)c(=O)c2cc(S(=O)(=O)N3CCOCC3)ccc21 | 10µM* | -2% | 0% | 1% | ?
Cc1cc(N2CCN(Cc3nc(-c4ccc(F)cc4)oc3C)CC2)cc(C)n1 | ? | 3% | 0% | -20% | 12µM*
CCC(=NCc1ccco1)c1c(O)n(-c2ccc(Cl)cc2)c(=O)[nH]c1=O | 7% | -2% | -2% | 40µM* | -11%
Cc1cc(C)c(COCc2cc(/C=N/O)c(C)cc2C)cc1/C=N/O | . | -2% | -7% | 6% | 10µM*
COCCCN1C(=O)C(CC(=O)NCCc2ccccn2)CC(C(=O)N2CCOCC2)=C1C (stereo not given) | . | . | 8% | . | .
Clc1ccc2nc(N3CCNCC3)nc(-c3ccccc3)c2c1 | 12µM* | 9% | 21% | -6% | 9%[5.75 µM]
C#CCOCCOCCOCCNc1nc(N2CCN(C(=O)[C@H](CCC(=O)O)n3cc(C(N)Cc4ccc(O)cc4)nn3)CC2)nc(N2CCN(C(=O)[C@H](Cc3ccc(O)cc3)n3cc(C(N)CC(C)C)nn3)CC2)n1 (stereo not given in full) | -7% | -1% | . | 14µM* | 48%
COc1ccc(-c2c[n+]3c(n2-c2ccc(C)cc2)CCCCC3)cc1 | 0.93µM* | -1% | 0% | 7% | 0.29µM*
Cc1cccc(Nc2ncnc(N)c2[N+](=O)[O-])n1 | 14% | 4% | 16% | 7% | ?
CC(=O)c1ccc(NC(=O)c2cc(CC(C)C)nc3ccccc23)cc1 | ? | -23% | 17% | 7% | ?
NC(=O)c1cccc(-c2noc(-c3ccccc3F)n2)c1 | ? | . | . | 1% | ?
Cc1ccc(C(=O)OCC(=O)Nc2c(Cl)cc(S(N)(=O)=O)cc2Cl)o1 | 1% | 5% | 4% | -6% | 2%
Cc1ccc(C)c(N2CCN(C(=O)c3cc(C)nc4c3c(C)nn4-c3cccc(F)c3)CC2)c1 | . | . | . | 12% | .
COc1ccccc1C(=O)N=C1SC2CS(=O)(=O)CC2N1c1ccccc1 (stereo not given) | 23% | -5% | 11% | -7% | ?
CCOC(=O)/C(C#N)=C/c1cn(CCOc2ccccc2)c2ccccc12 | 14% | 4% | -3% | -2% | 9.3µM*
SMILES | Pf growth 48h | NS1 inh | AMA1 RON2 block | Sm TGR block | Pf growth 96h
O=C(COC(=O)/C=C/C(=O)N1CCN(c2ccccc2)CC1)NC(c1ccccc1)c1ccccc1 | -78% | 6% | -16% | -24% | -28%
CCc1ccc2oc(C(=O)NCc3ccccc3)cc(=O)c2c1 | . | . | . | 23% | .
O=C(C1=C(O)C(=O)N(CCN2CCOCC2)C1c1cccc(Br)c1)c1cc2ccccc2o1 (stereo not given) | -20% | 20% | -8% | 0% | -26%
O=C(O)c1ccccc1Nc1cccc(C(F)(F)F)c1 | -11% | -26% | -10% | 63% | 2.4µM*!
O=C(CNCCC1=CCCCC1)Nc1ccccc1N1CCCCC1 | 13µM* | -32% | -2% | 5% | 12%
CCN1CCN(c2ncc3c(n2)CCN(Cc2ccccc2C)C3)CC1 | . | . | . | -2% | .
CCC(C)C(NC(=O)C1CCC(C)CC1)C(=O)NC(CCSC)C(=O)OC (stereo not given) | -6% | 5% | -7% | -9% | -27%
N#CC1=C(N)Oc2cc(O)ccc2C1c1cccs1 (stereo not given) | . | 2% | -6% | -31% | .
Cc1cc(NC(=O)CN(C)S(=O)(=O)c2ccc3c(c2)CCC(=O)N3)ccc1Br | . | . | . | 6% | .
O=C(CC(Nc1ccc(Cl)cc1Cl)C(=O)O)c1ccccc1 (stereo not given) | 242% | -2% | -1% | 3.2µM* | 308%
Cc1ccc2c(c1)[C@H]1[C@H](CO2)[C@H](c2ccccc2)[C@]2(C)C(=O)Nc3cc(Cl)ccc3C(=O)N12 | 8.3µM* | . | -3% | 0% | 9.3µM*
CCOC(=O)c1c(-c2ccc(C)o2)csc1NC(=O)CN1CCC(C(N)=O)CC1 | ? | 0% | -16% | 14µM* | ?
CC(C)(C)c1ccc(C(=O)CCCN2CCC(OC(c3ccccc3)c3ccccc3)CC2)cc1 | 9.5µM* | . | . | . | 7.6µM*
COc1cc(/C=C/C(=O)O)ccc1O | . | . | 20% | . | .
O=C(c1ccc2c(c1)N(Cc1ccc(Cl)cc1)C(=O)c1ccccc1S2=O)N1CCOCC1 (stereo not given) | . | . | . | -13% | .
CCC(=O)NC(c1cccs1)c1cc(Cl)c2cccnc2c1O (stereo not given) | -19% | 5% | 64% | -16% | 12%
CS(=O)(=O)c1ccc2nc(NC(=O)CCC(=O)c3cccs3)sc2c1 | ? | 21% | -16% | 21% | 12µM*
COc1ccccc1C(=O)Nc1ccc2[nH]ncc2c1 | 5% | -11% | -8% | -10% | 7.4µM*
CC(C)(C)n1nc2c(c1NC(=O)Cc1ccc(F)cc1)CSC2 | . | 10% | -6% | -26% | 10µM*
Cc1ccc(S(=O)(=O)n2nc(OC(=O)c3ccco3)cc2N)cc1 | . | 8% | -1% | . | .
CCO[C@@H]1OC(C(=O)NCc2ccccc2)=C[C@H](C2CCCCC2)[C@H]1CCCO | ? | 1% | 0% | 8% | 9.3µM*
Cc1ccc(C(=O)NC2CC(=O)N(c3ccc4c(c3)OCCO4)C2)cc1[N+](=O)[O-] (stereo not given) | -12% | . | -21% | 7% | 8%
Cc1c(N2C(=O)/C(=C/c3ccc(N(C)C)cc3)N(C)C2=S)c(=O)n(-c2ccccc2)n1C | . | . | -21% | . | .
Cc1ccc2[nH]cc(S(=O)(=O)c3ccc(C)c(C)c3)c(=O)c2c1 | 4% | 1% | 15% | -5% | ?

Screening results: PubChem BioAssay, National Center for Advancing Translational Sciences (NCATS)
